Compound activity deposited in PubChem by Broad Institute.
Compounds with a hit are over-represented: about 2.5% of the library has one in this group of screens.
AF4-AF9 inh – inhibitors of AF4 peptide binding to AF9, primary screen, biochemical, AlphaScreen, biotin-AF4 peptide, FLAG-AF9, single point | inhibition, % at 10 µM | 350,000 compounds, 0.47% hits | Protein AF-9 (Homo sapiens), P42568;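 active = every replicate reaching a set inhibition limit, whatever the replicate mean, cut at about 25% in these data; inconclusive = mean inhibition reaches that limit but some replicates miss it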;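 note: 0% = plate neutral control median and 100% = total signal loss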
NSD2 inh – NSD2 histone methyltransferase inhibitors, primary screen, biochemical, AlphaScreen, single concentration, set 2; Histone-lysine N-methyltransferase NSD2 (Homo sapiens), O96028; NSD2 peptide methylation, 120 min; inhibition, % at 12.5 µM; 310,000 compounds, 0.54% hits; in the data active = inhibition above about 50%
RAD52 inh – RAD52 DNA annealing inhibitors, primary screen, biochemical, FRET, single point, set 2; recombinant RAD52 DNA annealing, FRET fluorescence; inhibition, % at 18.7 µM; 360,000 compounds, 0.46% hits; AID 651710, 2012;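 active = every replicate showing at least 50% inhibition; inconclusive = mean inhibition at least 50% but not in every replicate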
Target sequence (P43351 whole entry, looked up): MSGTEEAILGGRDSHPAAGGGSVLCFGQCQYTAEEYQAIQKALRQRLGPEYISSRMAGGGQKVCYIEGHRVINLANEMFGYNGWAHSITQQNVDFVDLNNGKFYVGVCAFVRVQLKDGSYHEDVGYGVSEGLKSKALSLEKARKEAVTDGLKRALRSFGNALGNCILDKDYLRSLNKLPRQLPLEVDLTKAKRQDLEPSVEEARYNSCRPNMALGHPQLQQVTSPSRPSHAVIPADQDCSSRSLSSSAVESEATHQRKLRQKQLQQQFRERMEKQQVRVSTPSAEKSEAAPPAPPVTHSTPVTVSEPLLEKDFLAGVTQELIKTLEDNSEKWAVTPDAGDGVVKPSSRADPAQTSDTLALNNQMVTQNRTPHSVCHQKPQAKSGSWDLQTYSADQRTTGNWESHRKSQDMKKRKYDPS
Ecoli rRNA inh – reduced GFP signal of wild-type E. coli, primary screen, bacterial rRNA inhibitor project, GFP/RFP fluorescence, OD600, single point; E. coli WT GFP vs humanized-ribosome RFP mutants, 24 h; stronger effect = lower value; DMSO median 0, no signal -100; GFP signal change (wild-type ribosome), % (test concentration not listed); 350,000 compounds, 1.6% hits; AID 720706, 2013;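 active = significant combined selectivity score with lowered wild-type GFP, culture density cut under 30%, mutant RFP and density less affected; inactive = any of these conditions unmet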
CASP6 VEID inh – human caspase-6 inhibitors, primary screen, biochemical, VEID-R110 fluorescence, single point, set 2. purified caspase-6, Z-VEID-R110 cleavage fluorescence. inhibition, % at 12.5 µM. 350,000 compounds, 0.53% hits. P55212;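 active = mean inhibition across replicates at least about 35%, with every replicate also reaching that limit, limit read from the data; inconclusive = only one of the two criteria met; inactive = neither criterion met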;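 note: 0% = median of neutral control wells and 100% = no fluorescence left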
Alpha artifact – AlphaScreen signal interference with preloaded methylated product, dose response, artefact control for NSD2 inhibitor project, biochemical, cherry-picked samples; AC35, µM (series often up to 10 µM), inactives show at the highest dose activity change, negative = signal loss; AlphaScreen artifact counterscreen, preloaded methylated H4 peptide; shares compounds with NSD2 inh; 1,500 compounds, 9.4% hits; call rule not given here
Active calls of the source: *; ? = inconclusive; . = not tested or not shown.

SMILES	AF4-AF9 inh	NSD2 inh	RAD52 inh	Ecoli rRNA inh	CASP6 VEID inh	Alpha artifact
COC(=O)c1sccc1NC(=O)NC1CCCCC1	4	-3	-14	-1	2	.
O=S(=O)(N[C@H]1CC[C@@H](CCn2cc(-c3ccccc3F)nn2)O[C@H]1CO)c1ccc(F)cc1	-2	.	7	-6	-2	.
CCOC(=O)N1CCC(NC(=O)CS(=O)Cc2nc(-c3ccc(CC)cc3)oc2C)CC1 (centres undefined)	.	-6	.	.	.	.
COC(=O)c1ccc(Cn2cnc3c(sc4nc(N5CCOCC5)c5c(c43)CCCC5)c2=O)o1	.	75*	.	.	.	-8%
O=C1c2ccccc2C(=O)N1CCc1nc2ccccc2c(=O)n1-c1ccccn1	.	0	.	.	.	.
CCOC(=O)C(=CNc1ccc(C)cc1C)C(=O)OCC	.	-2	.	.	.	.
O=[N+]([O-])c1cccc(NC(=S)N2CCOCC2)c1	2	85*	-21	21	4	-2%
COCCCNC(=O)CN1C(=O)COc2ccc(S(=O)(=O)N3CCCCCC3)cc21	-4	-3	-2	3	1	.
O=C([C@H]1[C@H](CO)[C@H]2Cn3c(cccc3=O)[C@H]2N1Cc1ccncc1)N1CCCCC1	-20	.	-10	1	-2	.
Fc1ccccc1NC(=S)Nc1cccc2cnccc12	2	99*	-18	-6	27	-4%
CCOc1cc(NC2CS(=O)(=O)CC2O)c(OCC)cc1NC(=O)c1ccccc1 (centres undefined)	.	61*	.	.	.	-7%
CCOC(=O)Cn1ncc(-c2ccccc2)c1N	.	128*	.	.	.	-1%
CN(c1ccc(C(=O)O)cc1)S(=O)(=O)c1ccccc1	.	52*	.	.	.	0%
CSc1nsc(SCC(=O)Nc2cccc(NC(C)=O)c2)n1	1	63*	-14	-4	-2	-1%
CC(C)NC(=O)Nc1ccc2c(c1)C(=O)N([C@@H](C)CO)C[C@H](C)[C@@H](CN(C)S(=O)(=O)c1cccs1)O2	.	.	.	-2	.	.
CN(C)CCCNC(=O)C[C@H]1CC[C@@H]2[C@H](COc3ccc(NC(=O)NC4CCCC4)cc3C(=O)N2C)O1	-1	.	-4	1	-2	.
O=C(c1cc(COc2cccc(C(F)(F)F)c2)on1)N1CCc2ccccc2C1	-2	2	0	-22	1	.
COc1ccc(-n2c(C)ccc2-c2ccccc2)cn1	3	58*	-172	110	-1	-2%
C[C@@H]1CCCCO[C@H](CN(C)Cc2ccccc2)[C@H](C)CN([C@H](C)CO)C(=O)c2cc(NS(C)(=O)=O)ccc2O1	.	.	.	2	.	.
COc1cc2c(cc1OC)/C(=C/C(=O)c1ccccc1F)NCC2	9	11	5	-4	15	.
O=C1CC(=O)Nc2cc(S(=O)(=O)Nc3ccc(Cl)c(C(F)(F)F)c3)ccc2N1	-3	52*	-4	0	3	-1%
CCN(CC)CC(C)(C)C(=O)/C=C/c1ccc(/C=C/C(=O)C(C)(C)CN(CC)CC)cc1	-6	101*	35	-14*	-25	-3%
O=C(CSc1nc2ccccc2o1)N/N=C/c1ccc(O)c(O)c1	14	116*	5	2	63*	2.2µM*
N#Cc1c(NC(=O)c2ccc(Br)o2)n(-c2ccccc2)c2nc3ccccc3nc12	-7	177*	-37	-4	46*	1%
CC(C)(C#N)NC(=O)C1CCCN1S(=O)(=O)c1ccc2ccccc2c1 (centres undefined)	-13	109*	-11	3	-3	-2%
CC(C)(C)c1ccc(C(=O)NNc2cc(N3CCOCC3)nc(N3CCOCC3)n2)cc1	1	4	-30	4	-2	.
O=C(CCCCCN1C(=O)C2C3C=CC(C3)C2C1=O)Nc1ccc(Cl)cc1 (centres undefined)	.	-4	.	.	.	.
Oc1cccc2c(NC(=S)Nc3ccc(OC(F)F)cc3)cccc12	16	92*	-12	-54	81*	-6%
COc1ccc(C)cc1COC(=O)c1[nH]c(C)c(C(C)=O)c1C	9	55*	-39	9	0	-2%
